Source: PubChem BioAssay AID1159580 (chemical genetic matrix, 2015)
Where “and” joins values, the source holds several entries; their conditions need not be identical. Equal entries are not always repeated. The campaign covered roughly 5,500 compounds. About 2,000 (36%) were called active. Inconclusive results (about 18%) are left out. No stated cut-off is given here; in the data, active means normalized growth mostly below about 0.91 (no sharp cut-off); inconclusive means no clear call, values can overlap the other calls; inactive means mostly above about 0.92. This is one part of the list.

Test: chemical genetic growth profiling, strain panel (AID 1159580);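 further: tested at 20 µM; growth read once vehicle control cultures reached saturation at 30 °C; 1 = growth at the plate median or of vehicle wells; lower values mean less growth of the strain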
Conditions: S. cerevisiae deletion strains, growth OD

Measured: normalized growth

CC1=C(C(=O)O)N2C(=O)[C@@H](NC(=O)[C@H](N)C3=CCC=CC3)C2SC1 (some centres not stated)
inactive: locus YAL013W, strain DEP1, active compounds read low 1 | locus YAL021C, strain ccr4, active compounds read low 1.01 | locus YAL026C, strain drs2, active compounds read low 1.03 | locus YAL030W, strain snc1, active compounds read low 1.03 | locus YBL061C, strain skt5, active compounds read low 1.03 | locus YBR009C, strain hhf1, active compounds read low 1.02 | locus YBR021W, strain FUR4, active compounds read low 1.02 | locus YBR023C, strain chs3, active compounds read low 1.02 | locus YBR171W, strain sec66, active compounds read low 1.04 | locus YBR229C, strain ROT2, active compounds read low 0.953 | locus YBR231C, strain swc5, active compounds read low 1.04 | locus YBR279W, strain paf1, active compounds read low 1.01 | locus YCL011C, strain gbp2, active compounds read low 1.03 | locus YCL016C, strain dcc1, active compounds read low 1.02 | locus YCL029C, strain bik1, active compounds read low 0.998 | locus YCL061C, strain MRC1, active compounds read low 1.02 | locus YCL069W, strain vba3, active compounds read low 1.02 | locus YCR088W, strain abp1, active compounds read low 1.02 | locus YDL005C, strain med2, active compounds read low 1.03 | locus YDL035C, strain GPR1, active compounds read low 0.965 | locus YDL040C, strain nat1, active compounds read low 1.02 | locus YDL074C, strain BRE1, active compounds read low 0.987 | locus YDL101C, strain DUN1, active compounds read low 0.98 | locus YDL185W, strain tfp1, active compounds read low 0.977 | locus YDL192W, strain arf1, active compounds read low 0.989 | locus YDR001C, strain nth1, active compounds read low 1.01 | locus YDR069C, strain doa4, active compounds read low 1.02 | locus YDR101C, strain arx1, active compounds read low 0.988 | locus YDR137W, strain rgp1, active compounds read low 1.03 | locus YDR159W, strain sac3, active compounds read low 1.04 | locus YDR162C, strain NBP2, active compounds read low 0.951 | locus YDR195W, strain ref2 0.992 | locus YDR297W, strain sur2, active compounds read low 1.02 | locus YDR318W, strain mcm21, active compounds read low 1 | locus YDR334W, strain swr1, active compounds read low 1.01 | locus YDR335W, strain msn5, active compounds read low 1.02 | locus YDR388W, active compounds read low 0.99 | locus YDR392W, strain spt3, active compounds read low 1.03 | locus YDR502C, strain sam2, active compounds read low 1.02 | locus YEL003W, strain gim4, active compounds read low 1.02 | locus YEL037C, strain rad23, active compounds read low 1.02 | locus YEL061C, strain CIN8 (second series), active compounds read low 1.02 | locus YEL061C, strain CIN8, active compounds read low 0.995 | locus YER015W, strain faa2, active compounds read low 1 | locus YER016W, strain bim1, active compounds read low 1.02 | locus YER110C, active compounds read low 0.981 | locus YER111C, strain swi4, active compounds read low 1.03 | locus YER155C, strain BEM2 (second series), active compounds read low 1.03 | locus YER155C, strain BEM2, active compounds read low 0.998 | locus YER167W, strain BCK2, active compounds read low 0.989 | locus YFR010W, strain ubp6, active compounds read low 1.03 | locus YGL078C, strain dbp3, active compounds read low 0.993 | locus YGL086W, strain mad1, active compounds read low 0.933 | locus YGL167C, strain pmr1, active compounds read low 1.04 | locus YGL173C, strain kem1, active compounds read low 1.03 | locus YGL227W, strain vid30, active compounds read low 1.02 | locus YGL240W, strain doc1, active compounds read low 1.03 | locus YGL248W, strain PDE1, active compounds read low 1.01 | locus YGL253W, strain hxk2, active compounds read low 1.03 | locus YGR135W, strain pre9, active compounds read low 1.03 | locus YGR252W, strain gcn5, active compounds read low 1.05 | locus YHR013C, strain ard1, active compounds read low 1.05 | locus YHR027C, strain rpn1, active compounds read low 1.02 | locus YHR030C, strain SLT2, active compounds read low 0.994 and 0.964 | locus YHR079C, strain IRE1 (second series), active compounds read low 1 | locus YHR079C, strain IRE1, active compounds read low 0.956 | locus YHR094C, strain hxt1, active compounds read low 0.983 | locus YHR129C, strain ARP1, active compounds read low 0.988 | locus YHR142W, strain chs7, active compounds read low 1.04 | locus YHR200W, strain rpn10, active compounds read low 0.986 | locus YIL066C, strain RNR3, active compounds read low 0.971 | locus YIL073C, strain SPO22, active compounds read low 1.01 | locus YIL125W, strain kgd1, active compounds read low 0.99 | locus YIR030C, strain dcg1, active compounds read low 0.993 | locus YJL092W, strain hpr5, active compounds read low 1.02 | locus YJL095W, strain BCK1 (second series), active compounds read low 1.02 | locus YJL095W, strain BCK1, active compounds read low 1.02 and 0.989 | locus YJL115W, strain asf1, active compounds read low 1.03 | locus YJL129C, strain trk1, active compounds read low 1.03 | locus YJL134W, strain LCB3, active compounds read low 0.985 | locus YJL154C, strain vps35, active compounds read low 1.01 | locus YJL164C, strain tpk1, active compounds read low 1.02 | locus YJL166W, strain qcr8, active compounds read low 1.02 | locus YJL168C, strain set2, active compounds read low 0.994 | locus YJL187C, strain SWE1 (second series), active compounds read low 0.996 | locus YJL187C, strain SWE1, active compounds read low 1.03 | locus YJR043C, strain POL32, active compounds read low 0.961
